Measured values reported in PubChem BioAssay.
For part of these data: Entries with a potency or affinity are not part of this list. The source made the active and inactive calls.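 Rule for the calls, unless noted: active = compound raising the membrane signal above positive-control mean plus 3 SD in both repeats, and a primary screen hit; inactive = the rest.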

Experiments:
[1] = test system: TRPC4 beta (transient receptor potential cation channel C4), mouse; assay: TRPC4 cation channel opening, retest – cell-based, Fluo4 calcium, HEK293 TRPC4beta/mu-opioid, duplicates, 10 µM, confirmation (AID 2426;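 active = fluorescence ratio normalized to control raised more than 50% in primary screen plus both repeat runs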;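 for activation: percent rise of integrated ratio over buffer wells lacking compound which define 0%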); details: Fluo4 calcium fluorescence, at 10 µM; hits give high values
[2] = test system: transient receptor potential cation channel C4 beta (TRPC4), mouse; assay: TRPC4 cation channel opening, second retest – cell-based, second round, Fluo4, HEK293 TRPC4beta/mu-opioid, 1 µM, confirmation (AID 2461;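 active = primary screen active and over 50% activation in each of two duplicate runs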;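 for activation: 0% = wells without test compound as baseline of integrated fluorescence ratio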); details: Fluo4 calcium fluorescence, at 1 µM; hits give high values
[3] = test system: TRPC4 (transient receptor potential cation channel C4 beta), mouse; assay: potentiation of DAMGO EC20 TRPC4 response – cell-based, second round, Fluo-4, HEK293 TRPC4beta/mu-opioid, 1 µM, confirmation (AID 2554;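 active = primary screen hit whose fluorescence ratio, in both repeats, exceeds the weak agonist control mean by 3 SD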); details: DAMGO EC20, Fluo-4 calcium flux, at 1 µM; hits give high values
[4] = test system: TRPC4 beta (transient receptor potential cation channel C4), mouse; assay: potentiation of DAMGO EC20 TRPC4 response – cell-based, Fluo-4, HEK293 TRPC4beta/mu-opioid, confirmation (AID 2555;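 active = primary screen hit whose calcium fluorescence ratio, in both repeats, exceeds the weak agonist control mean by 3 SD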); details: DAMGO EC20, Fluo-4 calcium flux, at 10 µM; hits give high values
[5] = molecular target: Short transient receptor potential channel 4 (Mus musculus) (UniProt Q9QUQ5); assay: blockers of DAMGO-evoked TRPC4 calcium flux – cell-based, Fluo4, HEK293 TRPC4beta/mu-opioid, confirmation (AID 2636;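 active = calcium signal cut by more than 3 SD below the full-agonist control yet still positive, in both repeats and the earlier primary screen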); details: at 10 µM; hits give high values
Chain of Short transient receptor potential channel 4 (Mus musculus) (Q9QUQ5 whole entry, looked up): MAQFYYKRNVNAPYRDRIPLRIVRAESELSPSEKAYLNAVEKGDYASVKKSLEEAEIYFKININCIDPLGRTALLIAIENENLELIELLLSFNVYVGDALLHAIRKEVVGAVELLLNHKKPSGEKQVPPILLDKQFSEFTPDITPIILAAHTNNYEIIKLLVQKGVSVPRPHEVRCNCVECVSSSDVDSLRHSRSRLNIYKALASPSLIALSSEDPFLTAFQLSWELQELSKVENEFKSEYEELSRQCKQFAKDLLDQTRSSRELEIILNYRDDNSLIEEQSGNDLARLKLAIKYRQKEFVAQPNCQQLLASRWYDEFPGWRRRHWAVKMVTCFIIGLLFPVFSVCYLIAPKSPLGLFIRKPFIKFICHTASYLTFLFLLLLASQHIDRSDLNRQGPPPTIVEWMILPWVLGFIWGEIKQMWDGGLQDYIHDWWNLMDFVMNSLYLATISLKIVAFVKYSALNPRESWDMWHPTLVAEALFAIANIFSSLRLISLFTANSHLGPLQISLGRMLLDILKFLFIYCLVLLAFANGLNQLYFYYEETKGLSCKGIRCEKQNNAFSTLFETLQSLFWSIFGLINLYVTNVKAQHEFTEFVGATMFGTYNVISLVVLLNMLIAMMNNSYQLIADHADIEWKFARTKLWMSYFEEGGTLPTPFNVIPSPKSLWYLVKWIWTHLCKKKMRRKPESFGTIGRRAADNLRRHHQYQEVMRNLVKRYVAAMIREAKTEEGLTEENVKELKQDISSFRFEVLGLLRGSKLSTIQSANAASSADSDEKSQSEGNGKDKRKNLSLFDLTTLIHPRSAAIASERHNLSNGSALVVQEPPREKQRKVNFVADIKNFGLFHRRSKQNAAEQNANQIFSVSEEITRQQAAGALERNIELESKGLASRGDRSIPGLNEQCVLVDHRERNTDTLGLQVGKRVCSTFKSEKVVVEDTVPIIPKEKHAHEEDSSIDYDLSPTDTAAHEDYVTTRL

[6] = molecular target: Short transient receptor potential channel 4 (Mus musculus) (UniProt Q9QUQ5); assay: blockers of DAMGO-evoked TRPC4 calcium flux – cell-based, second round, Fluo4, HEK293 TRPC4beta/mu-opioid, 1 µM, confirmation (AID 2637;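 active = calcium signal ratio cut to more than 3 SD under the fully stimulated control mean yet still positive, in both repeats and the primary screen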); details: at 1 µM; hits give high values
[7] = molecular target: Short transient receptor potential channel 4 (Mus musculus) (UniProt Q9QUQ5); assay: potentiation of DAMGO-evoked TRPC4 calcium signal – cell-based, HEK293 TRPC4/mu-opioid, Fluo-4 calcium, EC20 DAMGO, dose response (AID 434941;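 active = earlier screen potentiator hit that boosts the TRPC4 ion channel at some dose, with a dose response; inactive = no potentiation, no dose response, or not a prior hit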;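 note: calcium entry triggered by an EC20 dose of DAMGO at the co-expressed mu-opioid receptor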)
[8] = molecular target: Short transient receptor potential channel 4 (Mus musculus) (UniProt Q9QUQ5); assay: block of DAMGO-driven TRPC4 calcium entry – cell-based, HEK293 TRPC4/mu-opioid, Fluo-4 calcium, dose response (AID 434942;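 active = primary screen inhibitor hit that blocks the TRPC4 channel at some tested dose, yielding a dose curve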)
[9] = molecular target: Short transient receptor potential channel 6 (Mus musculus) (UniProt Q61143); assay: TRPC6 blockade by TRPC4 inhibitor hits – cell-based, HEK293, membrane potential dye, duplicate, selectivity assay for TRPC4 inhibitor project, confirmation (AID 434948;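 active = active in primary screen and both duplicates, each dropping signal beyond three positive-control SD with fluorescence still positive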); details: HEK293 TRPC6, membrane potential dye fluorescence, at 10 µM, stimulated with maximal-effect acetylcholine; hits give high values
Chain of Short transient receptor potential channel 6 (Mus musculus) (Q61143 whole entry, looked up): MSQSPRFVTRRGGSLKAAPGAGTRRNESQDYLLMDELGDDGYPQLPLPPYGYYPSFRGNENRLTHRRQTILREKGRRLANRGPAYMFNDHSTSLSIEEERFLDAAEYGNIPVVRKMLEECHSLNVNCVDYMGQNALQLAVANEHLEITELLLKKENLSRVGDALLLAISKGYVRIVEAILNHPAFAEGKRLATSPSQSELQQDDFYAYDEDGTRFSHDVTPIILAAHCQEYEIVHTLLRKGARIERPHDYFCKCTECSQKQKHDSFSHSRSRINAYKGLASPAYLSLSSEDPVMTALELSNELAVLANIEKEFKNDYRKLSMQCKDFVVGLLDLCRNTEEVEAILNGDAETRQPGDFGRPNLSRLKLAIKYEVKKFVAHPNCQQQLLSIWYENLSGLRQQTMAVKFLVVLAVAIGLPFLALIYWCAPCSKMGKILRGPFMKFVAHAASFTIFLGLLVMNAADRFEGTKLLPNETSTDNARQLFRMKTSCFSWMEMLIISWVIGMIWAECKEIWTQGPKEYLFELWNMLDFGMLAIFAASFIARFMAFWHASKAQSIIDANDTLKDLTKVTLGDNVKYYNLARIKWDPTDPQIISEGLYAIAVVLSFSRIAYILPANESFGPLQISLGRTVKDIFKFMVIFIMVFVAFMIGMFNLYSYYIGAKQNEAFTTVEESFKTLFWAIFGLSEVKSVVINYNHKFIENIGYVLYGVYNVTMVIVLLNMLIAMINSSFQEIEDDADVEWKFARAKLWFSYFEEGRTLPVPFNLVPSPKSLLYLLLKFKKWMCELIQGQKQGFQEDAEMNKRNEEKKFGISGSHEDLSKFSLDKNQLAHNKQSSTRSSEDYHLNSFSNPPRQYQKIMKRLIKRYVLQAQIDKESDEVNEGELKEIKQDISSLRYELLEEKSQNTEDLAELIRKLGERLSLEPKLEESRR

[10] = molecular target: Short transient receptor potential channel 6 (Mus musculus) (UniProt Q61143); assay: TRPC6 opening by TRPC4 activator hits – cell-based, HEK293, membrane potential dye, duplicate, selectivity assay for TRPC4 activator project, confirmation (AID 434950;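 active = membrane potential signal rise above negative control mean plus 3 SD in both duplicates, also active in the earlier TRPC4 screen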;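 for activation: 0% = buffer only wells and 100% = acetylcholine maximal-effect wells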); details: HEK293 TRPC6, membrane potential fluorescence, at 10 µM; activation: hits give high values; outcome: activation
[11] = molecular target: Short transient receptor potential channel 6 (Mus musculus) (UniProt Q61143); assay: positive modulators of mouse TRPC6 channel – HEK293 cells, membrane potential dye, duplicate, selectivity assay for TRPC4 potentiator project, confirmation (AID 434952); details: HEK293 TRPC6, membrane potential dye fluorescence, at 10 µM, maximal acetylcholine added after compound; hits give high values
[12] = molecular target: Short transient receptor potential channel 4 (Mus musculus) (UniProt Q9QUQ5); assay: calcium flux activators in TRPC4/5HT1a cells, counter-screen for TRPC4 activator project, cell-based, second counter screen, HEK293 TRPC4/5HT1a, Fluo-4 (AID 434977;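 active = calcium signal rise above buffer-control mean plus 5 SD in both duplicates, and also a hit in the primary screen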;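 for activation: plate controls were assay buffer for no effect and maximal serotonin response for full effect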); details: Fluo-4 calcium flux, at 10 µM; hits give high values
[13] = serotonin-gated TRPC4 signal block – cell-based, second counter screen, HEK293 TRPC4/5HT1a, Fluo-4, counter-screen for TRPC4 inhibitor project, confirmation (AID 434978;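 active = primary screen active whose calcium signal fell more than 3 SD beyond the full-serotonin control mean in both duplicate plates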;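 note: serotonin given first at submaximal then at maximal dose after compound preincubation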); details: Fluo-4 calcium flux, at 10 µM, serotonin added to trigger calcium flux; hits give high values
[14] = test system: TRPC4 (mouse), co-expressed with 5HT1a in HEK293; assay: enhancement of serotonin-evoked TRPC4 response – cell-based, second counter screen, HEK293 TRPC4/5HT1a, Fluo-4, counter-screen for TRPC4 potentiator project, confirmation (AID 434979;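 active = signal rise over 3 SD above mean of control wells given weak agonist, in both repeats and first screen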); details: Fluo-4 calcium flux, at 10 µM, serotonin added at its EC20 dose; hits give high values
[15] = nonspecific calcium rise without TRPC4 – cell-based, HEK293 mu-opioid receptor line, counter-screen for TRPC4 activator project, confirmation (AID 449723;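 active = hit in primary screen, with calcium signal over 5 SD above buffer well mean in both duplicates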;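 note: counter screen cells carry the mu-opioid receptor alone and lack TRPC4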); details: HEK293 mu-opioid cells, Fluo-4 calcium fluorescence, at 10 µM; hits give high values
[16] = nonspecific potentiation of DAMGO calcium response – cell-based, HEK293 mu-opioid receptor line, counter-screen for TRPC4 allosteric potentiator project, confirmation (AID 449724;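 active = calcium signal rise more than 3 SD above the low-dose agonist control mean, in both duplicate plates and the primary screen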); details: HEK293 mu-opioid receptor cells, Fluo-4 calcium flux, at 10 µM, compound added before EC20 DAMGO stimulus; hits give high values

CCCC(=O)N1CCc2cc(-c3nc(N)sc3C)ccc21
active: activation [1] 62%
inactive: outcome [2] | outcome [3] | outcome [4] | outcome [5] | outcome [6] | outcome [7] | outcome [8] | outcome [9] | outcome [10] | outcome [11] | outcome [12] | outcome [13] | outcome [14] | outcome [15] | outcome [16]

Cc1ccc(C(=O)NC(=S)NNC(=O)c2ccccc2)cc1
active: activation [10] 31.5% | activation [12] 72.6% | activation [15] 12.1%
inactive: outcome [1] | outcome [2] | outcome [3] | outcome [4] | outcome [5] | outcome [6] | outcome [7] | outcome [8] | outcome [9] | outcome [11] | outcome [13] | outcome [14] | outcome [16]

OC(CNC1CCCc2ccccc21)COc1ccc2ccccc2c1 (stereo not given)
inactive: outcome [2] | outcome [3] | outcome [4] | outcome [5] | outcome [6] | outcome [7] | outcome [8] | outcome [9] | outcome [11] | outcome [13] | outcome [14] | outcome [15] | outcome [16]
active: activation [1] 158% | activation [10] 55% | activation [12] 30.1%

Cn1c(CN2CCN(c3cccc(Cl)c3)CC2)nc2ccccc21
inactive: outcome [2] | outcome [3] | outcome [4] | outcome [5] | outcome [6] | outcome [7] | outcome [8] | outcome [9] | outcome [11] | outcome [12] | outcome [13] | outcome [14] | outcome [15] | outcome [16]
active: activation [1] 119% | activation [10] 49%

Cc1sc2ncnc(NC3CCN(Cc4ccccc4)CC3)c2c1C
active: activation [1] 240% | activation [2] 199% | activation [12] 145%
inactive: outcome [3] | outcome [4] | outcome [5] | outcome [6] | outcome [7] | outcome [8] | outcome [9] | outcome [10] | outcome [11] | outcome [13] | outcome [14] | outcome [15] | outcome [16]

CC(C)c1ccc(NC(=S)N(C)CCc2ccccn2)cc1
inactive: outcome [1] | outcome [2] | outcome [3] | outcome [4] | outcome [5] | outcome [6] | outcome [7] | outcome [8] | outcome [9] | outcome [10] | outcome [11] | outcome [13] | outcome [14] | outcome [15] | outcome [16]
active: activation [12] 25.6%

CCc1cccc(CC)c1NC(=S)NCC(c1cccnc1)N(C)C (stereo not given)
inactive: outcome [3] | outcome [4] | outcome [5] | outcome [6] | outcome [7] | outcome [8] | outcome [9] | outcome [11] | outcome [12] | outcome [13] | outcome [14] | outcome [15] | outcome [16]
active: activation [1] 79% | activation [2] 67% | activation [10] 46%

COc1ccc(C(CNC(=O)c2cc(SC)ccc2Cl)N(C)C)cc1 (stereo not given)
inactive: outcome [3] | outcome [4] | outcome [5] | outcome [6] | outcome [7] | outcome [8] | outcome [9] | outcome [11] | outcome [12] | outcome [13] | outcome [14] | outcome [15] | outcome [16]
active: activation [1] 103% | activation [2] 77% | activation [10] 65%

CC(C)(C)c1ccccc1NC(=O)NC1CCN(Cc2c(F)cccc2Cl)CC1
active: activation [1] 121% | activation [10] 36% | activation [12] 71.5%
inactive: outcome [2] | outcome [3] | outcome [4] | outcome [5] | outcome [6] | outcome [7] | outcome [8] | outcome [9] | outcome [11] | outcome [13] | outcome [14] | outcome [15] | outcome [16]

COc1cc(C(=O)NC(=S)NNC(=O)[C@H]2C[C@@H]2c2ccccc2)cc(OC)c1OC
active: activation [1] 59% | activation [10] 34% | activation [12] 63.3% | activation [15] 13.1%
inactive: outcome [2] | outcome [3] | outcome [4] | outcome [5] | outcome [6] | outcome [7] | outcome [8] | outcome [9] | outcome [11] | outcome [13] | outcome [14] | outcome [16]

O=C(C1CCCN(Cc2ccncc2)C1)N1CCc2ccccc2C1 (stereo not given)
active: activation [1] 204% | activation [2] 149% | activation [10] 27.5% | activation [12] 84.2%
inactive: outcome [3] | outcome [4] | outcome [5] | outcome [6] | outcome [7] | outcome [8] | outcome [9] | outcome [11] | outcome [13] | outcome [14] | outcome [15] | outcome [16]

Cc1ccc(C)c(OCCCCn2ccnc2)c1
inactive: outcome [2] | outcome [3] | outcome [4] | outcome [5] | outcome [6] | outcome [7] | outcome [8] | outcome [9] | outcome [11] | outcome [13] | outcome [14] | outcome [15] | outcome [16]
active: activation [1] 111% | activation [10] 58.5% | activation [12] 14.7%

CN(C)c1ccc(NC(=S)N2CCN(c3ncc(C(F)(F)F)cc3Cl)CC2)cc1
inactive: outcome [2] | outcome [3] | outcome [4] | outcome [5] | outcome [6] | outcome [7] | outcome [8] | outcome [9] | outcome [11] | outcome [13] | outcome [14] | outcome [15] | outcome [16]
active: activation [1] 112% | activation [10] 27.5% | activation [12] 54.3%

O=S(=O)(c1ccc(Cl)cc1)N1CCN2CCCC2C1 (stereo not given)
active: activation [1] 103% | activation [10] 27% | activation [12] 18.1% | potentiation [14] 25.7%
inactive: outcome [2] | outcome [3] | outcome [4] | outcome [5] | outcome [6] | outcome [7] | outcome [8] | outcome [9] | outcome [11] | outcome [13] | outcome [15] | outcome [16]

Cc1cc(-c2nn(-c3ccccc3F)cc2CNCCc2cnc[nH]2)c(C)s1
active: activation [1] 89% | activation [2] 87% | activation [12] 39.8%
inactive: outcome [3] | outcome [4] | outcome [5] | outcome [6] | outcome [7] | outcome [8] | outcome [9] | outcome [10] | outcome [11] | outcome [13] | outcome [14] | outcome [15] | outcome [16]
